Assay results as given in the supplement of paper PMC6555819.

Columns and labels:
Experiment in all cases: PBM binding z-score (relative to random genomic background probes); higher = stronger binding; sequences stand for … in GC…GCGATTGACAGCGTAGAATGAAGG
[1] = test system: FXR:RXRa (NR concentration 270 nM, RXRa partner concentration 90 nM)
In short: (§1)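 Binding buffer was PBS pH 7.4 with 2% milk, 0.02% Triton X-100, 1 mM DTT, 0.2 mg/mL BSA and 0.4 mg/ml salmon testes DNA. In it, ligand-free nuclear receptor dimers were incubated 1 h on custom Agilent 4×180K protein-binding microarrays carrying double-stranded probes. Antibodies against each partner (one per run) detected binding, and z-scores were calculated against random background probes after regression normalization of scanned fluorescence.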

[2] = test system: LXRa:RXRa (NR concentration 270 nM, RXRa partner concentration 90 nM)
In short: as §1

[3] = test system: LXRa homodimer (NR concentration 270 nM)
In short: as §1

[4] = test system: LXRb:RXRa (NR concentration 270 nM, RXRa partner concentration 90 nM)
In short: as §1

[5] = test system: LXRb homodimer (NR concentration 270 nM)
In short: as §1

[6] = test system: PPARa:RXRa (NR concentration 270 nM, RXRa partner concentration 90 nM)
In short: as §1

[7] = test system: PPARg:RXRa (NR concentration 180 nM, RXRa partner concentration 90 nM)
In short: as §1

[8] = test system: PPARg:RXRa 270nM:90nM, anti-RXR (NR concentration 270 nM, RXRa partner concentration 90 nM)
In short: as §1

[9] = test system: PPARg:RXRa 30nM:10nM, anti-RXR (NR concentration 30 nM, RXRa partner concentration 10 nM)
In short: as §1

[10] = test system: PPARg:RXRa 90nM:30nM, anti-RXR (NR concentration 90 nM, RXRa partner concentration 30 nM)
In short: as §1

[11] = test system: PPARg:RXRa DBDmut IVT, anti-RXR (DBD mutation: RXRa K156A/R161A, NR concentration 270 nM, RXRa partner concentration 90 nM)
In short: as §1

[12] = test system: PPARg:RXRa IVT, anti-PPARg (NR concentration 270 nM, RXRa partner concentration 90 nM)
In short: as §1

[13] = test system: PPARg DBDmut:RXRa IVT, anti-PPARg (DBD mutation: PPARg1 K132A/R137A, NR concentration 270 nM, RXRa partner concentration 90 nM)
In short: as §1

[14] = test system: PPARg DBDmut IVT, anti-PPARg (DBD mutation: PPARg1 K132A/R137A, NR concentration 270 nM)
In short: as §1

[15] = test system: PPARg homodimer (NR concentration 180 nM)
In short: as §1

[16] = test system: PXR:RXRa (NR concentration 270 nM, RXRa partner concentration 90 nM)
In short: as §1

[17] = test system: PXR homodimer (NR concentration 270 nM)
In short: as §1

[18] = test system: RARa:RXR (NR concentration 270 nM, RXRa partner concentration 90 nM)
In short: as §1

[19] = test system: RARa homodimer (NR concentration 270 nM)
In short: as §1

[20] = test system: RARb:RXRa (NR concentration 270 nM, RXRa partner concentration 90 nM)
In short: as §1

| Sequence | PBM binding z-score [1] | PBM binding z-score [2] | PBM binding z-score [3] | PBM binding z-score [4] | PBM binding z-score [5] | PBM binding z-score [6] | PBM binding z-score [7] | PBM binding z-score [8] | PBM binding z-score [9] | PBM binding z-score [10] | PBM binding z-score [11] | PBM binding z-score [12] | PBM binding z-score [13] | PBM binding z-score [14] | PBM binding z-score [15] | PBM binding z-score [16] | PBM binding z-score [17] | PBM binding z-score [18] | PBM binding z-score [19] | PBM binding z-score [20] |
| --- | --- | --- | --- | --- | --- | --- | --- | --- | --- | --- | --- | --- | --- | --- | --- | --- | --- | --- | --- | --- |
| TCTAGCAGGCCACAGGGTCACTCAAGAGGTACGG | 1.75 | 1.69 | -0.338 | 1.82 | -1.09 | 3.23 | 2.19 | 3.02 | 2.18 | 2.65 | 1.57 | 2.41 | 0.0342 | -1.16 | 1.75 | 2.71 | -0.163 | 3.42 | -0.568 | 2.63 |
| TTACCAAGGTGAGCTGAGATCGTTGATCCAACTC | -0.243 | -0.689 | -0.907 | -0.704 | -1.18 | 0.12 | -0.0237 | 0.4 | -0.0278 | 0.278 | 1.12 | 1.5 | -0.91 | -0.653 | -1.58 | 0.00925 | -1.19 | -0.376 | -1.19 | 0.893 |
| AGAATGAGGTTATATGTAGATCAGGGAAGAAAGT | 2.11 | 1.96 | 0.495 | 1.82 | 0.548 | 3.26 | 2.33 | 2.5 | 0.823 | 1.87 | 3.28 | 2.52 | 1.48 | 1.02 | 1.32 | 1.2 | 0.891 | 1.75 | 1.37 | 1.57 |
| CATACAGGGTCAGCTAGGCCAGAGAAGGGACGGC | 4.68 | 2.97 | -0.0685 | 2.27 | 0.339 | 4.4 | 3.38 | 3.06 | 0.62 | 1.82 | 1.21 | 2.58 | 0.932 | -0.117 | 1.9 | 2.24 | 0.0894 | 3.29 | 0.36 | 4.16 |
| TCTTGTAGATCAAAGGTAAAGAAAGCCGAAGCCT | 0.667 | 0.672 | -0.3 | 0.446 | -0.436 | 3.14 | 5.41 | 6.12 | 6.21 | 6.93 | 2.51 | 2.4 | 0.0443 | -0.451 | 0.519 | 0.378 | 0.111 | 0.715 | -0.116 | 0.397 |
| TTATATAGGTAAACAGGTGAAAGTCCGTAAGTTA | 0.62 | 0.679 | 0.481 | 0.738 | 0.246 | 3.31 | 5.61 | 4.75 | 2.93 | 4.41 | 6.54 | 6.8 | 2.26 | 1.83 | 1.4 | 0.532 | 0.398 | 0.957 | 1.15 | 0.687 |
| GCATATAGGTAATATAAGGTGAAAGTCCGATTGT | 1.9 | 3.31 | 0.295 | 1.14 | -0.277 | 1.81 | 1.55 | 1.24 | 0.669 | 1.16 | 3.84 | 3.32 | 1.58 | 0.946 | 0.929 | 0.702 | 0.375 | 1.78 | 0.541 | 0.618 |
| TCATATAGGGAATACAGGTGAAAGTCGGCATCTA | 1.31 | 1.1 | 0.252 | 0.958 | 0.236 | 1.92 | 1.16 | 2.76 | 4.44 | 3.22 | 3.35 | 2.3 | 1.03 | 1.07 | 1.14 | 0.862 | 0.632 | 1.2 | 1.4 | 0.823 |
| CTCGAAAGGTCGGTTGAAGTGAGTATACGGATAA | 1.48 | 1.58 | -0.00237 | 1.54 | 0.166 | 2.45 | 0.257 | 1.02 | 0.428 | 0.796 | -0.0991 | 0.86 | 0.362 | 0.582 | 0.716 | 1.17 | 0.13 | 1.38 | 0.453 | 3 |
| CTAGAAAGGTCGTGCTCAGGTGAGTATACCAAAC | 4.5 | 3.64 | 0.405 | 3.02 | 0.336 | 4.78 | 2.51 | 3.48 | 0.919 | 2.34 | 0.638 | 1.62 | -0.0853 | 0.547 | 1.73 | 2.82 | 0.0874 | 4.02 | 0.32 | 3.63 |
| CCTTACGGGGCACTCCAGGTTATAGCATCGGAGT | 0.717 | 5.05 | 0.548 | 1.13 | -0.636 | 0.679 | 0.305 | 0.0783 | -0.441 | -0.274 | 0.818 | 0.578 | -0.912 | -1.1 | 0.148 | 0.683 | -0.195 | 0.828 | -0.55 | 1.05 |
| TAGCTTAGGTCATGCGGGCCAGTATAGTGTCGGC | 4.63 | 3.38 | 0.514 | 1.93 | 0.519 | 3.57 | 1.32 | 1.95 | 0.0747 | 0.973 | 1.52 | 1.65 | 1.35 | 0.321 | 1.44 | 1.85 | -0.011 | 2.73 | -0.0276 | 3.87 |
| TCTGCTAGGTCAGTTGGTCAGGTAACGAGCTGCC | 1.03 | 0.456 | -0.298 | 0.248 | 0.236 | 1.48 | 0.452 | 1.74 | 1.15 | 1.3 | 2.56 | 3.24 | 0.0917 | 0.385 | 0.478 | 0.0993 | -0.744 | 0.735 | -0.871 | 3.3 |
| TCTATTAGTTGATAAGGGCAACCGAAACAGCGGA | 0.612 | 0.486 | 0.203 | 0.463 | 0.396 | 0.736 | 0.322 | 1.86 | 3.81 | 2.97 | 1.65 | 0.714 | 0.803 | 1.07 | 0.853 | 0.671 | 0.649 | 0.881 | 0.996 | 1.6 |
